From PubChem BioAssay
An excerpt weighted towards active compounds, which were near 31% of everything screened.
PLAP activator: activators of human placental alkaline phosphatase | purified PLAP enzyme, luminescent substrate read-out; stronger effect = higher value | P05187 | activation fold at 20 µM | 96,000 tested, 1.2% active | AID 696; in the data active = activation fold above about 2
CYP2C19 act: activators of human cytochrome P450 2C19. recombinant CYP2C19, luciferin-H EGE luminescence; stronger effect = higher value; 0 = fully inhibited enzyme, 1 = untreated enzyme. activation factor at 5 µM. AID 1025. 96,000 tested, under 10 active;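 active = activation factor of at least 2 at 5 µM in the primary screen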;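 also: 0 = wells with 2.5 mM tranylcypromine and 1 = vehicle-only wells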
CYP2C9 act: CYP2C9 (human) activation | 96,000 tested, 1.4% active | activation factor at 5 µM | P11712 | recombinant CYP2C9, luciferin-H conversion, luminescence; stronger effect = higher value; factor 1 = untreated enzyme, 0 = blocked;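 active = activation factor of 2 or more for CYP2C9 at a 5 µM dose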;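 also: 0 = sulfaphenazole-blocked wells and 1 = vehicle-only wells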
Target sequence (P11712 whole entry, looked up): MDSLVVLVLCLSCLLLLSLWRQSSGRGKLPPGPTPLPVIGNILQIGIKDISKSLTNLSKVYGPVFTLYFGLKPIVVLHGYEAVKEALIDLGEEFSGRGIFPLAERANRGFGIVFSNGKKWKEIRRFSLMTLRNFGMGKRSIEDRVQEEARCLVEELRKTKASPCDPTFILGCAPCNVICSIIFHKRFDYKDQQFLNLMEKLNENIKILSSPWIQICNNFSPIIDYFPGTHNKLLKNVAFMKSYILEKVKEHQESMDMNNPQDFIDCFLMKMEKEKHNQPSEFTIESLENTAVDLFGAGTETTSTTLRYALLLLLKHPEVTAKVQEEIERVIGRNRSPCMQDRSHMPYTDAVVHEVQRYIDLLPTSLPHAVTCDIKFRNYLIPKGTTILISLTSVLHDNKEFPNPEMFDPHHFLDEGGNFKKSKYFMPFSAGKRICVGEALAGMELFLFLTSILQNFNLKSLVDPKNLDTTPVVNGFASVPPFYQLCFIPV
CYP2C19 inhib: inhibitors of human CYP2C19. inhibition, % at 5 µM. CYP2C19 Supersomes, luciferin-H EGE luminescence, 30 min. 96,000 tested, 21% active. P33261;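 active = CYP2C19 inhibition above a set limit at 5 µM in the primary screen, cut at about 50% in these data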;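 also: plate controls were negative control wells for no effect and 2.5 mM tranylcypromine positive control for full effect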
CYP2C9 inhib: blocks human cytochrome P450 2C9. inhibition, % at 5 µM. AID 777. CYP2C9 Supersomes, luciferin-H conversion, luminescence. P11712. 96,000 tested, 20% active;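 active = blocking of liver enzyme CYP2C9 beyond about 50% at 5 µM, limit read from the data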
Starred values were filed as active, the others as inactive.

SMILES | PLAP activator | CYP2C19 act | CYP2C9 act | CYP2C19 inhib | CYP2C9 inhib
CCc1nc2oc3cc(OC)ccc3c(=O)c2c(=O)n1-c1ccccc1 | 1 | 1.2 | 1.2 | -16 | -24
O=C(N/C(=C\c1cccc([N+](=O)[O-])c1)C(=O)N1CCCCC1)c1cccs1 | 0.9 | 1.1 | 1 | -7 | 0
CCOc1ccc(OCC)c(NC(=O)C2C3C=CC(O3)C2C(=O)NCc2ccco2)c1 (stereo not given) | 1.3 | 0.5 | 0.6 | 51* | 37
Cc1cccc(Cc2cnc(NC(=O)c3ccc(C)o3)s2)c1 | 1.4 | 0.6 | 0.9 | 39 | 12
O=C(c1cc(-c2cccc(O)c2)on1)N1CCOCC1 | 1 | 0.4 | 1.2 | 59* | -17
CC(C)c1ccc(/C=c2\sc3nc(-c4ccncc4)nn3c2=O)cc1 | 1.3 | 0.7 | 0.4 | 27 | 58*
O=C(O)c1cccc(COc2ccc(CO)cc2Cl)c1 | 1.2 | 0 | 0.1 | 99* | 94*
CN(C)c1ccc(-c2nnc(-c3ccc(S(=O)(=O)C(F)F)cc3)o2)cc1 | 0.9 | 0.9 | 0.8 | 6 | 22
Cc1ccc(C(=O)NCc2ccco2)cc1S(=O)(=O)Nc1cccc(C)c1C | 1.4 | 1.4 | 1.2 | -39 | -17
O=C(C1CCCN(S(=O)(=O)Cc2ccccc2)C1)N1CCC(Cc2ccccc2)CC1 (stereo not given) | 1.9 | 0 | 0.1 | 97* | 85*
CCOc1ccccc1OCCOc1ccc(F)cc1 | 1 | 0.4 | 1.1 | 57* | -9
CNS(=O)(=O)c1cccc2cccnc12 | 0.9 | 1 | 1.4 | 2 | -42
O=C(CCNc1cccc(Cl)c1)c1cccs1 | 1.2 | 0.6 | 0.9 | 36 | 13
Cc1ccc(C(=O)NC(=S)N2CC(C)OC(C)C2)cc1[N+](=O)[O-] (stereo not given) | 1.1 | 1 | 0.9 | 0 | 8
Cc1cc(NC(=O)c2ccc(Cl)cc2)c(C(C)C)cc1O | 0.9 | 0.5 | 1.8 | 51* | -78
O=[N+]([O-])c1ccc(NNC(=S)Nc2ccccc2)cc1 | 1 | 0.4 | 0.2 | 59* | 79*
CN(Cc1ccccc1)C(=O)c1cc2ccccc2o1 | 0.9 | 0.1 | 0.6 | 94* | 36
COc1ccccc1-c1noc(-c2ccccc2)n1 | 0.9 | 0.5 | 0.9 | 52* | 7
CCOC(=O)c1c(C)[nH]c(C(=O)COC(=O)c2ccccn2)c1C | 0.9 | 0.7 | 0.4 | 34 | 56*
C/C=C/Cn1c(N(C)Cc2ccccc2)nc2c1c(=O)[nH]c(=O)n2C | 1.3 | 1.1 | 0.9 | -9 | 9
O=C(Cc1ccccc1)Nc1nonc1NC(=O)c1ccccc1 | 1.1 | 0.7 | 0.3 | 27 | 70*
Fc1cccc(F)c1CN1CCN(c2ncccn2)CC1 | 1.3 | 0.2 | 0.6 | 79* | 43
CC(C)n1c(CCC(=O)O)ccc1-c1ccccc1 | 1 | 0.9 | 0.9 | 14 | 11
CCN(CC)S(=O)(=O)c1cccc(NC(=O)COC(=O)CCc2nc3ccccc3s2)c1 | 1.2 | 0.9 | 2.3* | 9 | -125
CC1=C(OC(=O)c2ccccc2)C(C)(C)C(c2ccccc2)OC1=O (stereo not given) | 1 | 0.6 | 0.7 | 40 | 28
SMILES | PLAP activator | CYP2C19 act | CYP2C9 act | CYP2C19 inhib | CYP2C9 inhib
COc1ccccc1NC(=O)CN1CCN(Cc2ccccc2)CC1 | 1.5 | 0.3 | 0.6 | 72* | 36
CCCCc1[nH]c(=O)c(C#N)c2c1CSC(C)(C)C2 | 1.5 | 0.4 | 0.6 | 63* | 37
COCCSc1ccccc1C(=O)Nc1ccncc1 | 1.6 | 0.1 | 0.2 | 92* | 84*
COc1cccc2c1OC1(C)CC2NC(=O)N1Cc1ccccc1 (stereo not given) | 1 | 0.7 | 1.2 | 29 | -20
O=C(Nc1ccccc1)N(CCN1CCOCC1)Cc1cccc(Cl)c1 | 1.2 | 0.2 | 0.2 | 79* | 84*
CCOC(=O)c1cnc2c(Cl)c(Cl)ccc2c1N1CCN(C)CC1 | 1.5 | 1 | 0.9 | 3 | 10
O=C(CSc1nnc(Cc2cccs2)n1-c1ccccc1)Nc1ccc2c(c1)OCCO2 | 0.9 | 0.2 | 0.1 | 85* | 89*
CCn1c(-c2ccsc2)nc2c1c(=O)[nH]c(=O)n2Cc1ccccc1 | 0.9 | 0.5 | 0.8 | 52* | 22
CCOC(=O)CC1C(=O)NCCN1S(=O)(=O)c1ccccc1Cl (stereo not given) | 1 | 0.8 | 1 | 16 | -3
COc1ccc(C(O)P(=O)(OC2CCCCC2)c2ccc(N(C)C)cc2)cc1OC (stereo not given) | 1.5 | 0.4 | 1 | 56* | 2
CC(NC(=O)c1ccc(Cl)cc1)c1nnc(SCc2ccc([N+](=O)[O-])cc2)n1C (stereo not given) | 1 | 1 | 1 | 0 | 3
NC1=NC2(CCCCC2)N=C(Nc2ccc(F)cc2F)N1 | 1 | 0.9 | 1 | 9 | 2
O=C(NC1(C(F)(F)F)NC(=O)N(CC2CCCCC2)C1=O)c1ccco1 (stereo not given) | 0.8 | 0.8 | 0.7 | 18 | 31
CCOc1ccc(C2C(C#N)=C(N)N(c3sc4c(c3C#N)CCCC4)C3=C2C(=O)CCC3)cc1 (stereo not given) | 0.9 | 1 | 1 | -2 | 0
CCOC(=O)NC(NCCc1ccccc1)(C(F)(F)F)C(F)(F)F | 1.1 | 0.4 | 0.5 | 63* | 53*
CCSc1nc2cc(OC)c(OC)cc2c(=O)n1CCc1ccccc1 | 1.2 | 0.8 | 0.5 | 19 | 49
Cc1ccc(S(=O)(=O)N2CCC(C(=O)N3CCC[C@H]3C(=O)NC3CCS(=O)(=O)C3)CC2)cc1 (stereo not given in full) | 2* | 1.1 | 1.1 | -8 | -13
Cc1ccc(CNC(=O)C2CCCN(S(=O)(=O)c3c(C)n[nH]c3C)C2)cc1 (stereo not given) | 2.3* | 0.3 | 0.8 | 71* | 15
C[N+](C)(C)C/C=C1/COCO1 | 1 | 1 | 1 | 2 | 3
COc1cc(C(=O)Nc2cc(Cl)ccc2C)c(-n2cnnn2)cc1OC | 1 | 1.1 | 1.2 | -12 | -19
COc1cc(C2C=C(C34CC5CC(CC(C5)C3)C4)NC(=S)N2)cc(OC)c1OC (stereo not given) | 1.5 | 0.5 | 0.5 | 49 | 54*
O=C(C1CCCN1S(=O)(=O)c1cccc2cccnc12)N1CCc2ccccc21 (stereo not given) | 1.6 | 0.3 | 0.4 | 70* | 62*
